Results filed as inconclusive are left out. More than one record can exist for a structure, and the calls need not agree. Active and inactive are the calls of the source. The calls were made as follows, unless noted: active = hit-call score of the fitted dose curve at least 0.9, where 1 is the maximum; inconclusive = response in the unintended direction; inactive = score below 0.9.
Key:
[1] = ATG_GATA_CIS: Attagene CIS-FACTORIAL HepG2 Assay for human GATA Binding Protein (AID 2282944; active = hit-call score of the fitted dose curve at least 0.9, where 1 is the maximum; inactive = score below 0.9); conditions: HepG2 GATA cis-element reporter, Attagene multiplex mRNA; actives raise or lower the signal
In short: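 HepG2 cells transiently transfected with multiplexed cis-element reporter units measure endogenous GATA activity; after 24 h compound exposure, reporter mRNA quantified by RT-PCR and capillary electrophoresis. Changes fitted in both directions vs DMSO.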

[2] = ATG_GRE_CIS: Attagene CIS-FACTORIAL HepG2 Assay for human Glucocorticoid Response Elements (GRE) (AID 2282947; active = hit-call score of the fitted dose curve at least 0.9, where 1 is the maximum; inactive = score below 0.9); conditions: HepG2 GRE cis-reporter, Attagene multiplex mRNA; actives raise or lower the signal
In short: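 Read-out: fluorescent reporter-transcript fragments separated by capillary electrophoresis after RT-PCR. Transiently transfected HepG2 cells carrying cis-element-driven reporter units were dosed for 24 h; gain or loss of signal fitted against DMSO control.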

[3] = molecular target: Hepatocyte nuclear factor 6 (Homo sapiens) (UniProt Q9UBC0); assay: ATG_HNF6_CIS: Attagene CIS-FACTORIAL HepG2 Assay for human Hepatocyte Nuclear Factor 6 (HNF6) (AID 2282952; active = hit-call score of the fitted dose curve at least 0.9, where 1 is the maximum; inactive = score below 0.9); conditions: HepG2 Attagene cis-factorial HNF6 reporter transcription; actives raise or lower the signal
Sequence of Hepatocyte nuclear factor 6 (Homo sapiens) (Q9UBC0 whole entry, looked up): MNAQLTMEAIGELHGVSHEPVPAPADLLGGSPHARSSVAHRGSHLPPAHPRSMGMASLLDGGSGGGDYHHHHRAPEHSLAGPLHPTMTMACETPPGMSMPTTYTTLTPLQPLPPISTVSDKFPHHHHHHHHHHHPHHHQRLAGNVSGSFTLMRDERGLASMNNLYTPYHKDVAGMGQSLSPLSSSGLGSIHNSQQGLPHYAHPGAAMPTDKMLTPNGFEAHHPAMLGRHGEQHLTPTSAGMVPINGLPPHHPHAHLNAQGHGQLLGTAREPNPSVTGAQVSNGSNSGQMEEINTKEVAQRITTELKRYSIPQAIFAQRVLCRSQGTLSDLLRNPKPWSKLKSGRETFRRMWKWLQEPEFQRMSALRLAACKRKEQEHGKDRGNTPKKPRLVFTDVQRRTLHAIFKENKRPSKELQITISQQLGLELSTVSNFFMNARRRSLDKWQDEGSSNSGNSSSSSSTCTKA
In short: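 Endogenous transcription factor activity in human HepG2 liver cells was captured through cis-regulated reporter constructs. After 24 h treatment, reporter mRNA was measured by RT-PCR with capillary electrophoresis, and activity was fitted in both directions relative to DMSO.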

[4] = ATG_PBREM_CIS: Attagene CIS-FACTORIAL HepG2 Assay for human Phenobarbital-responsive Enhancer Module (PBREM) (AID 2282955; active = hit-call score of the fitted dose curve at least 0.9, where 1 is the maximum; inactive = score below 0.9); conditions: HepG2 PBREM cis-reporter, Attagene multiplexed transcription; actives raise or lower the signal
In short: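 HepG2 cells transiently transfected with multiple cis-regulated reporter transcription units; endogenous factor activity at the PBREM element measured as reporter mRNA 24 h after dosing, via RT-PCR and capillary electrophoresis of fluorescent fragments; bidirectional fitting versus DMSO.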

[5] = molecular target: Hepatocyte nuclear factor 4-alpha (Homo sapiens) (UniProt P41235); assay: ATG_HNF4a_TRANS: Attagene TRANS-FACTORIAL HepG2 Assay for human Hepatocyte Nuclear Factor 4 alpha (HNF4a) (AID 2282982); conditions: HepG2 HNF4a transactivation reporter, mRNA readout
Sequence of Hepatocyte nuclear factor 4-alpha (Homo sapiens) (P41235 whole entry, looked up): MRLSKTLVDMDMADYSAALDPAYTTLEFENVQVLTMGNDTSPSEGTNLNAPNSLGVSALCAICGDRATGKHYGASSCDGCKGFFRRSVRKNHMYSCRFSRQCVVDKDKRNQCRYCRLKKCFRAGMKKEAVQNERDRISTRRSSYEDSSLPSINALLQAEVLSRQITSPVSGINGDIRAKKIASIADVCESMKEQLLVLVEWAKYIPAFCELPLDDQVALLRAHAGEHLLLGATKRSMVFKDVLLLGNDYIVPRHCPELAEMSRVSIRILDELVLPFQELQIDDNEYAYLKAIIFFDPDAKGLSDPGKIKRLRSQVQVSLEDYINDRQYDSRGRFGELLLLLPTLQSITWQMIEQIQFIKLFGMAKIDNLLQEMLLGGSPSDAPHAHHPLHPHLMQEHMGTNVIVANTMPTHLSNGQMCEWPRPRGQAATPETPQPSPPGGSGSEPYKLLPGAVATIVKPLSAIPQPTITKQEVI
In short: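 Transient MRTU transfection of HepG2, 24 h dosing. Readout: reporter mRNA via RT-PCR + capillary electrophoresis, fluorescence; activity fit upward relative to DMSO control.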

[6] = ATG_M_32_TRANS: Attagene TRANS-FACTORIAL HepG2 Assay for M32 Transcription Factor (Internal Marker) (AID 2282984); conditions: HepG2 Attagene TRANS M32 internal marker reporter
In short: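 Read-out: fluorescent reporter cDNA fragments resolved by capillary electrophoresis after RT-PCR of total RNA. Transfected HepG2 cells were exposed to chemical for 24 h. Activity scored in the positive direction relative to DMSO.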

[7] = ATG_NF_kB_CIS: Attagene CIS-FACTORIAL HepG2 Assay for human Nuclear Factor Kappa B (NF-kB) (AID 2282991; active = hit-call score of the fitted dose curve at least 0.9, where 1 is the maximum; inactive = score below 0.9); conditions: HepG2 Attagene cis-factorial NF-kB reporter mRNA; actives raise or lower the signal
In short: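 HepG2 cells transiently transfected with multiplexed cis-element reporter units measuring endogenous transcription factor activity; reporter mRNA read 24 h after dosing by RT-PCR, fluorescent labelling, HpaI digestion and capillary electrophoresis. Bidirectional fit against DMSO baseline.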

[8] = molecular target: Retinoic acid receptor RXR-alpha (Homo sapiens) (UniProt P19793); assay: ATG_RXRa_TRANS: Attagene TRANS-FACTORIAL HepG2 Assay for human Retinoid X Receptor alpha (RXRa) (AID 2283012)
Sequence of Retinoic acid receptor RXR-alpha (Homo sapiens) (P19793 whole entry, looked up, the tested form may be a part): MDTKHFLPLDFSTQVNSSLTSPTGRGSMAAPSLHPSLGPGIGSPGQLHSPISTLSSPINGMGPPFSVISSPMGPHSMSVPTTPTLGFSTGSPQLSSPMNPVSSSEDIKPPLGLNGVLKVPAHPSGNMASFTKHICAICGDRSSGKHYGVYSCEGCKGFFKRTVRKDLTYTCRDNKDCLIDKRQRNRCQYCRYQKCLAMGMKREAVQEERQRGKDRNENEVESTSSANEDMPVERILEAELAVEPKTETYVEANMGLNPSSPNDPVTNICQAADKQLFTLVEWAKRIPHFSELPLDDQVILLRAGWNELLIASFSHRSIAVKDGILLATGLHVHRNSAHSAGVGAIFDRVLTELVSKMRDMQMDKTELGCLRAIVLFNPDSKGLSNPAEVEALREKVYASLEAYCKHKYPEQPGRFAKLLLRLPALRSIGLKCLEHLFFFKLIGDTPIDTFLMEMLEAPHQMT
In short: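 Chimeric NR-GAL4 trans-activation in HepG2, 24 h treatment; reporter transcripts quantified by fluorescence on capillary electrophoresis, analysed for upward change from DMSO.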

[9] = molecular target: human Retinoid X Receptor beta (RXRb), RXRB (gene 6257) (UniProt P28702); assay: ATG_RXRb_TRANS: Attagene TRANS-FACTORIAL HepG2 Assay for human Retinoid X Receptor beta (RXRb) (AID 2283013)
Sequence of human Retinoid X Receptor beta (RXRb), RXRB (gene 6257) (P28702 whole entry, looked up, the tested form may be a part): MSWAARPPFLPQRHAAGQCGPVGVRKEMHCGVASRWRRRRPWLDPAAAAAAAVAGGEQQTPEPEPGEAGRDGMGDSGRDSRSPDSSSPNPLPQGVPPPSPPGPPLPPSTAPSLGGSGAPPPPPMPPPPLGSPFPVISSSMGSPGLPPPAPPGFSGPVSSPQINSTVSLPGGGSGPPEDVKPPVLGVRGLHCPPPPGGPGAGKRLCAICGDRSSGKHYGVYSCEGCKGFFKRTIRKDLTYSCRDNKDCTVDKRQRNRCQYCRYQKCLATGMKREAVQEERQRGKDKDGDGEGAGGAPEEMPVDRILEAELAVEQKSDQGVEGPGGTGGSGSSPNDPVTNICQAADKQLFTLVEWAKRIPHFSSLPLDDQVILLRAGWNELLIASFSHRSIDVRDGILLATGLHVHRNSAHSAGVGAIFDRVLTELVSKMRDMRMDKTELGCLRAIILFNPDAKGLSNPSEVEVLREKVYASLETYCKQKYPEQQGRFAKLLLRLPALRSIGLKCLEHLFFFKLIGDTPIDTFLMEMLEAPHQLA
In short: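 After a 24 h incubation with test chemical, transfected HepG2 cells carrying NR-Gal4 fusions and GAL4-UAS reporter transcription units yield RNA whose reporter cDNA is FAM-labelled, HpaI-cut and sized by capillary electrophoresis; increases over DMSO are scored.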

[10] = TOX21_p53_BLA_p2_viability: Viability Assessment in the Tox21 HCT-116 p53 Agonism Beta-lactamase Assay, Phase 2 (AID 2283591);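 also: compound exposure lasted 16 h at 37 °C; actives lower the ATP signal meaning cytotoxicity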
In short: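 HCT116 p53-bla cells, 4000/well, dosed after 5 h plating (217-fold dilution of DMSO stocks) and incubated 16 h at 37C. Viability taken as cellular ATP by CellTiter-Glo luminescence after 30 min RT; signal loss marks cytotoxicity.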

[11] = molecular target: Cellular tumor antigen p53 (Homo sapiens) (UniProt P04637); assay: TOX21_p53_BLA_p2_ratio: Tox21 HCT-116 p53 Agonism Beta-lactamase Assay, Ratio, Phase 2 (AID 2283592)
Sequence of Cellular tumor antigen p53 (Homo sapiens) (P04637 whole entry, looked up): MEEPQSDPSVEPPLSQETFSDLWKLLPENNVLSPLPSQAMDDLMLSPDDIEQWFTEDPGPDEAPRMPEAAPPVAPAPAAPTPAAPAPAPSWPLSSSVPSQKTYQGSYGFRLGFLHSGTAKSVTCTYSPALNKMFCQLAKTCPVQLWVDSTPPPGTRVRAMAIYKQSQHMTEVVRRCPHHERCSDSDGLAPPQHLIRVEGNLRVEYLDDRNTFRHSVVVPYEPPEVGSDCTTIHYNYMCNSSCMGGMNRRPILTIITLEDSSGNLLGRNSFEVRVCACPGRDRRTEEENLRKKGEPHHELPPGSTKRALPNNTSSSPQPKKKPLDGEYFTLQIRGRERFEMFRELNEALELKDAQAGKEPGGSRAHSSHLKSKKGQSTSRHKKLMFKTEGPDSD
In short: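 Cleaved-to-uncleaved substrate ratio (460 vs 530 nm) measured in HCT116 cells with an inducible beta-lactamase reporter linked to p53 activity. Compounds incubated 16 h at 37C before 2 h room-temperature CCF4-AM loading.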

[12] = molecular target: Cellular tumor antigen p53 (Homo sapiens) (UniProt P04637); assay: TOX21_p53_BLA_p3_ratio: Tox21 HCT-116 p53 Agonism Beta-lactamase Assay, Ratio, Phase 3 (AID 2283596)
In short: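 Cells were seeded at 4000/well, rested 5 h at 37C, then dosed with DMSO compound solutions (217-fold dilution) for 16 h. CCF4-AM substrate was loaded for 2 h at room temperature, and the 460/530 nm emission ratio was fitted for gain of signal versus DMSO.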

[13] = molecular target: Cellular tumor antigen p53 (Homo sapiens) (UniProt P04637); assay: TOX21_p53_BLA_p5_ratio: Tox21 HCT-116 p53 Agonism Beta-lactamase Assay, Ratio, Phase 5 (AID 2283599)
In short: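 HCT-116 p53-bla cells (4000/well) plated 5 h, dosed with compound (217-fold DMSO dilution) for 16 h at 37 C; CCF4-AM substrate 2 h at room temperature. Activity is the 460/530 nm emission ratio (405 nm excitation), fitted in gain-of-signal direction versus DMSO.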

[14] = molecular target: Cellular tumor antigen p53 (Homo sapiens) (UniProt P04637); assay: TOX21_p53_BLA_p4_ratio: Tox21 HCT-116 p53 Agonism Beta-lactamase Assay, Ratio, Phase 4 (AID 2283601)
In short: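 HCT-116 p53 beta-lactamase reporter cells (4000/well) preincubated 5 h, then compound (217-fold dilution of DMSO stock) for 16 h at 37C. CCF4-AM substrate added 2 h at room temperature; 460/530 nm emission ratio fitted upward versus DMSO.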

[15] = ATG_M_19_CIS: Attagene CIS-FACTORIAL HepG2 Assay for M19 Transcription Factor (Internal Marker) (AID 2282939; active = hit-call score of the fitted dose curve at least 0.9, where 1 is the maximum; inactive = score below 0.9); conditions: HepG2 Attagene CIS-FACTORIAL M19 internal marker reporter; actives raise or lower the signal
In short: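 HepG2 cells transiently transfected with cis-regulated multiplexed reporter units, dosed 24 h. Reporter mRNA quantified by RT-PCR and capillary electrophoresis; internal background marker fitted bidirectionally versus DMSO.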

[16] = molecular target: Paired box protein Pax-6 (Homo sapiens) (UniProt P26367); assay: ATG_Pax6_CIS: Attagene CIS-FACTORIAL HepG2 Assay for human Paired Box 6 (PAX6) (AID 2282956; active = hit-call score of the fitted dose curve at least 0.9, where 1 is the maximum; inactive = score below 0.9); conditions: HepG2 CIS-FACTORIAL PAX6 reporter transcription, RNA readout; actives raise or lower the signal
Sequence of Paired box protein Pax-6 (Homo sapiens) (P26367 whole entry, looked up): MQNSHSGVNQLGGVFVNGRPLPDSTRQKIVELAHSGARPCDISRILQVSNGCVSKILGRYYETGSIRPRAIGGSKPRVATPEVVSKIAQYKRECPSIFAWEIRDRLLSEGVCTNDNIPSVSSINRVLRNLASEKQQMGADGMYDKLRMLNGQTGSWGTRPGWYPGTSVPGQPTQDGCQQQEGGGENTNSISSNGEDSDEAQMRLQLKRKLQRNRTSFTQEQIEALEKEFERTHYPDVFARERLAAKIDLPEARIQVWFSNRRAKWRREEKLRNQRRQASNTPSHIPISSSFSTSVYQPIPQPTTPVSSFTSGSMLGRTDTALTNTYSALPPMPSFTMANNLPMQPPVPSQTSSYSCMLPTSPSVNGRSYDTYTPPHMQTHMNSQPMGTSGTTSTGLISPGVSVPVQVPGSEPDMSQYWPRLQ
In short: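 Fluorescent RT-PCR products separated by capillary electrophoresis report PAX6-linked promoter mRNA in HepG2 cells 24 h post-dose. Curves fitted bidirectionally, DMSO as negative control.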

[17] = ATG_NFI_CIS: Attagene CIS-FACTORIAL HepG2 Assay for human Nuclear Factor I (NFI) (AID 2282989; active = hit-call score of the fitted dose curve at least 0.9, where 1 is the maximum; inactive = score below 0.9); conditions: HepG2 cis-regulatory reporter, NFI response element transcription; actives raise or lower the signal
In short: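 Endogenous TF activity in HepG2 cells transiently transfected with cis-element-driven multiplexed reporter units, read 24 h after dosing. Reporter mRNA quantified by RT-PCR, 6-FAM labelling, HpaI digestion and capillary electrophoresis; bidirectional fit versus DMSO.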

[18] = molecular target: human Vitamin D Receptor (VDR), VDR (gene 7421) (UniProt P11473); assay: ATG_VDR_TRANS: Attagene TRANS-FACTORIAL HepG2 Assay for human Vitamin D Receptor (VDR) (AID 2283022)
Sequence of human Vitamin D Receptor (VDR), VDR (gene 7421) (P11473 whole entry, looked up, the tested form may be a part): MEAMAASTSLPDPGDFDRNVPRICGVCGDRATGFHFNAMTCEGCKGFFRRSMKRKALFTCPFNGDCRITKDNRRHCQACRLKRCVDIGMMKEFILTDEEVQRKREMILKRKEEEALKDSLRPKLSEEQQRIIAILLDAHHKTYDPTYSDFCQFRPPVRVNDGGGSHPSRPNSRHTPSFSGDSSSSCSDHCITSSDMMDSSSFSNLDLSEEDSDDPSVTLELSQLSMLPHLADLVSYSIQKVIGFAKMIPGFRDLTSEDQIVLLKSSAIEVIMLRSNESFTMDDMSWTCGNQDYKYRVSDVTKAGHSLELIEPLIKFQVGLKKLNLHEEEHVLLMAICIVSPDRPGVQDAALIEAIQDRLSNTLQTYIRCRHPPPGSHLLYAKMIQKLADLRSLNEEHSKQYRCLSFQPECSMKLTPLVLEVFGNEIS
In short: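 Fluorescence of labelled reporter cDNA fragments, resolved by capillary electrophoresis, gives mRNA induction after 24 h treatment of HepG2 cells carrying transfected Gal4-fusion reporter units. Activity is fitted in the positive direction with DMSO as baseline.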

[19] = ATG_M_06_TRANS: Attagene TRANS-FACTORIAL HepG2 Assay for M06 Transcription Factor (Internal Marker) (AID 2282983); conditions: HepG2 Attagene TRANS M06 internal marker reporter;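 also: reporter transcript level by RT-PCR then capillary electrophoresis fluorescence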
In short: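 Human liver HepG2 cells bearing transiently transfected chimeric NR-GAL4 reporter units were treated with chemicals for 24 h. Total RNA was reverse-transcribed, reporter sequences amplified and labelled, then quantified by capillary electrophoresis. Activity was fitted upward relative to DMSO.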

[20] = ATG_TA_CIS: Attagene CIS-FACTORIAL HepG2 Assay for human TA Basal Promoter (AID 2282964; active = hit-call score of the fitted dose curve at least 0.9, where 1 is the maximum; inactive = score below 0.9); conditions: HepG2 Attagene CIS-factorial TA basal promoter reporter; actives raise or lower the signal
In short: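 HepG2 cells transiently transfected with multiple reporter units under cis promoter elements, reporting endogenous transcription factor activity; this endpoint tracks the TA basal promoter as background control. Reporter mRNA after 24 h dosing measured by RT-PCR/capillary electrophoresis; bidirectional fits versus DMSO.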

COCCCN
outcome [1]: inactive | outcome [2]: inactive | outcome [3]: inactive | outcome [4]: inactive | outcome [5]: inactive | outcome [6]: inactive | outcome [7]: inactive | outcome [8]: inactive | outcome [9]: inactive | outcome [10]: inactive | outcome [11]: inactive | outcome [12]: inactive | outcome [13]: inactive | outcome [14]: inactive

CC(C)(Oc1ccc(Cl)cc1)C(=O)O
outcome [15]: inactive | outcome [2]: inactive | outcome [3]: inactive | outcome [4]: inactive | outcome [16]: inactive | outcome [5]: inactive | outcome [6]: inactive | outcome [17]: inactive | outcome [8]: inactive | outcome [9]: inactive | outcome [18]: inactive | outcome [10]: inactive | outcome [11]: inactive | outcome [12]: inactive | outcome [13]: inactive | outcome [14]: inactive

CCC(C)NC(N)=O (stereo unspecified)
outcome [15]: inactive | outcome [3]: inactive | outcome [4]: inactive | outcome [19]: inactive | outcome [6]: inactive | outcome [17]: inactive | outcome [7]: inactive | outcome [8]: inactive | outcome [11]: inactive | outcome [12]: inactive

CC/C=C\CCCCCO
outcome [15]: inactive | outcome [1]: inactive | outcome [2]: inactive | outcome [3]: inactive | outcome [4]: inactive | outcome [16]: inactive | outcome [20]: inactive | outcome [5]: inactive | outcome [19]: inactive | outcome [8]: inactive | outcome [10]: inactive | outcome [11]: inactive | outcome [12]: inactive | outcome [13]: inactive

COC(OC)C(C)c1ccccc1 (stereo unspecified)
outcome [15]: inactive | outcome [1]: inactive | outcome [2]: inactive | outcome [16]: inactive | outcome [5]: inactive | outcome [19]: inactive | outcome [6]: inactive | outcome [7]: inactive | outcome [8]: inactive | outcome [9]: inactive | outcome [18]: inactive | outcome [10]: inactive | outcome [11]: inactive | outcome [12]: inactive | outcome [13]: inactive | outcome [14]: inactive

Cc1cc(O)cc(C)c1Cl
outcome [15]: inactive | outcome [2]: inactive | outcome [3]: inactive | outcome [16]: inactive | outcome [20]: inactive | outcome [19]: inactive | outcome [6]: inactive | outcome [17]: inactive | outcome [7]: inactive | outcome [8]: inactive | AC50 [9]: 48.8 µM (active)

CCCCCC[C@@H](O)C/C=C\CCCCCCCC(=O)O
outcome [15]: inactive | AC50 [1]: 165 µM (active) | AC50 [2]: 186 µM (active) | AC50 [3]: 160 µM (active) | outcome [4]: inactive | outcome [20]: inactive | outcome [5]: inactive | outcome [19]: inactive | outcome [6]: inactive | AC50 [17]: 153 µM (active) | outcome [7]: inactive | outcome [8]: inactive | AC50 [9]: 30.9 µM (active) | outcome [18]: inactive | outcome [10]: inactive | AC50 [11]: 68.9 µM (active) | outcome [11]: inactive | AC50 [12]: 36.6 µM (active) | outcome [12]: inactive | AC50 [13]: 37.4 µM (active) | outcome [13]: inactive | AC50 [14]: 73.6 µM (active) | outcome [14]: inactive

CC/C=C\CC/C=C/C(OCC)OCC
outcome [15]: inactive | outcome [1]: inactive | outcome [2]: inactive | outcome [4]: inactive | outcome [16]: inactive | outcome [5]: inactive | outcome [19]: inactive | outcome [6]: inactive | outcome [17]: inactive | AC50 [7]: 100 µM (active) | outcome [13]: inactive

CCC(=O)OCc1ccc(OC)cc1
outcome [15]: inactive | outcome [1]: inactive | outcome [2]: inactive | outcome [4]: inactive | outcome [20]: inactive | outcome [5]: inactive | outcome [6]: inactive | outcome [17]: inactive | outcome [7]: inactive | outcome [8]: inactive | outcome [9]: inactive | outcome [10]: inactive | outcome [11]: inactive | outcome [12]: inactive | outcome [13]: inactive | outcome [14]: inactive
